TrxR1 substrate: substrates of rat thioredoxin reductase 1; O89049; purified TrxR1 substrate turnover, NADPH consumption readout; Potency, µM (series often up to 114 µM); 390,000 tested, 0.01% active; also: nearly all actives have a fitted effect of over 50% in size
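Rat TrxR1, dispensed at 90 nM, was prereduced with 400 uM NADPH (final) for 5 min at ~22 deg C, then incubated with compound 15 min before 400 uM selenite. A first-read NADPH fluorescence drop versus no-compound background flagged substrates.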
TrxR1 inh: blocks rat thioredoxin reductase 1. O89049. recombinant rTrxR1, NADPH fluorescence consumption, selenite substrate. Potency, µM (highest dose often 114 µM), actives largely listed as inhibitors. 390,000 tested, 1% active. AID 588453; also: nearly all actives have a fitted effect of over 65% in size
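Rat TrxR1 (90 nM in the dispensed reagent) was pre-reduced with 400 uM NADPH for 5 min at room temperature, then incubated with compound for 15 min. After 400 uM selenite was added, NADPH fluorescence (Ex 340/Em 450 nm) was followed for 8 min.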
GALK inhibitor: inhibitors of human galactokinase. P51570. Purified GALK, Kinase-Glo residual ATP luminescence. Potency, µM (doses to about 57.5 µM), actives largely listed as inhibitors. 270,000 tested, 0.007% active. AID 1868
Target sequence (P51570 whole entry, looked up): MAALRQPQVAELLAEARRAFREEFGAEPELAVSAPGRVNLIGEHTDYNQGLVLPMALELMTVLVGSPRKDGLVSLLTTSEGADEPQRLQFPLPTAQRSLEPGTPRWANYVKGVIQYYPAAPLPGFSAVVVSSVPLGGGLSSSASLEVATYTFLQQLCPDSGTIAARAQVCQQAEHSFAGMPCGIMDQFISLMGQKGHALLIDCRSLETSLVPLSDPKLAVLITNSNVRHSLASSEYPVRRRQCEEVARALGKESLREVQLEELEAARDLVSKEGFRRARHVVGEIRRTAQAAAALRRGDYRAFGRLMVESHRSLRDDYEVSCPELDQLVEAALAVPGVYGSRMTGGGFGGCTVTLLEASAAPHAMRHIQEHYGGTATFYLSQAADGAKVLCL
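The enzyme phosphorylates galactose (100 uM) using ATP (35 uM); inhibition is detected as higher residual ATP, quantified by bioluminescence after 1 h reaction at room temperature, pH 8.0.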
FBPA coupling cs: coupling enzyme interference in Giardia aldolase counter-screen. coupling enzyme system counterscreen, AmpLite Red fluorescence. activity change, negative = inhibition, % at 58.2 µM, hits read low. 290,000 tested, 0.67% active. AID 2472; in the data active = activity change below about -30%
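Coupling enzymes only (glyceraldehyde-3-phosphate) + compound, at 57.5 uM final, 10 min RT; add substrate/coupling/AmpLite Red mix, 20 min RT; fluorescence ex 525/em 598 nm. Actives flag coupling-system interference.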
RORg inh: inhibitors of mouse ROR gamma transcriptional activity. P51450. Drosophila S2 Gal4-RORgamma UAS-luciferase reporter, 20 h. Potency, µM (doses to about 53.6 µM), actives largely listed as inhibitors. 310,000 tested, 5.4% active. AID 2551; also: nearly all actives have a fitted effect of over 60% in size
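Stable Schneider cell line, Gal4 DNA-binding domain fused to ROR gamma, UAS-luciferase. Cmpd 1 hr RT → CuSO4 700 uM final → 20 hr RT → luciferase reagent 10 min → luminescence.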
VP16 counter: Gal4-VP16 reporter inhibition counter-screen. Drosophila S2 Gal4-VP16 UAS-luciferase, luminescence, 20 h. Potency, µM (top dose mostly 53.6 µM), most hits filed as inhibitors. 310,000 tested, 3.5% active;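 also: Gal4-VP16 expression switched on by copper sulfate through the metallothionein promoter; nearly all actives have a fitted effect of over 50% in size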
Each line names hits and unclear results; the compound was inactive in the other large screens; ! = not active in a repeat. Rows were chosen to be rich in hits. Some 5.9% of all compounds tested hit in one or more screens of this group. Unless noted, calls follow the shape of the dose curve; as a rule, active = well fitted curve in the direction sought with a large enough effect; inconclusive = small, poorly fitted or top-dose-only effect, or another doubt; inactive = no such curve, though single readings can be large; an effect the other way counts as inactive or inconclusive.

Cc1ccccc1NC(=S)NCc1ccccc1	RORg inh 4µM, VP16 counter 11µM
Cc1ccccc1Nc1cc(C(=O)NC2CCCCC2)c2ccccc2n1	none (no result: GALK inhibitor, FBPA coupling cs, RORg inh, VP16 counter)
N/C(=N\OC(=O)c1ccc(Cl)cc1Cl)c1ccc(Cl)cc1	none
O=C(CSc1nnc(SCc2ccccc2)s1)N/N=C/C=C\c1ccco1	TrxR1 inh 45µM, VP16 counter inconclusive
COc1ccc(C2=NS(=O)(=O)N(C)C(C(=O)Nc3ccc(C(C)=O)cc3)=C2)cc1OC	VP16 counter 16µM
CCOC(=O)c1cnc(C(F)(F)F)nc1Oc1ccccc1	none
CCCCC#CC1C=CC(Oc2cc(OC)c(OC)c(OC)c2)C(CO)O1 (stereo unspecified)	none (no result: TrxR1 substrate, TrxR1 inh, GALK inhibitor)
CC1=C(Nc2ccc(C(=O)O)cc2)C(=O)c2ccccc2C1=O	TrxR1 inh inconclusive, VP16 counter inconclusive (no result: GALK inhibitor)
CC(C)NC(=S)N/N=C/c1ccc(N2CCOCC2)cc1	RORg inh 2.8µM, VP16 counter 4.5µM
O=C(CCCCCN1C(=O)CCC1=O)Nc1ccc2c(c1)OCO2	none
CN(CC(=O)Nc1ccncc1)S(=O)(=O)c1ccc(Br)cc1	none
N#C/C(=C\c1ccc([N+](=O)[O-])o1)C(=O)Nc1ccc(F)cc1	TrxR1 inh 3.2µM, RORg inh inconclusive, VP16 counter inconclusive
Cc1c(O)c(O)cc2c1oc1c3ccccc3oc(=O)c21	RORg inh 7.1µM, VP16 counter inconclusive (no result: TrxR1 substrate, TrxR1 inh, GALK inhibitor)
COc1cccc(C2=NN(C(C)=O)C(c3cccs3)C2)c1 (stereo unspecified)	none
COc1cccc(OCCn2cc(/C=N/NC(=O)c3ccncc3)c3ccccc32)c1	RORg inh inconclusive, VP16 counter 10µM
COc1ccccc1NC(=S)N(CCc1ccc(OC)c(OC)c1)Cc1ccccn1	RORg inh 11µM
CCCc1cc(=O)oc2c(C)c(OCC(=O)N3CCC(C(=O)O)(c4ccccc4)CC3)ccc12	none (no result: GALK inhibitor)
COC(=O)Cc1ccc(NC(=S)NCCSc2ccc(Cl)cc2)cc1	TrxR1 inh inconclusive, RORg inh 16µM, VP16 counter inconclusive
Cc1ccc(S(=O)(=O)N2CCC(C(=O)OCCOc3cccc(C)c3)CC2)cc1	none (no result: GALK inhibitor, FBPA coupling cs, RORg inh, VP16 counter)
COc1c(Br)cc(Br)cc1/C=N/NC(=O)c1ccncc1	RORg inh 14µM
CCOc1ccc(CCNC(=O)c2cccc(C#N)c2)cc1OCC	none
N=c1c(C(=O)NC2CCCC2)cc2c(=O)n3ccccc3nc2n1Cc1ccccc1	none
CCCOc1cc(N)ccc1C(=O)OCCN(CC)CC	none (no result: GALK inhibitor)
O=C1OC(Nc2ncccn2)c2ccccc21 (stereo unspecified)	none
CCOC(=S)SCC(=O)Nc1nc(-c2ccc(Br)cc2)cs1	RORg inh 5µM, VP16 counter 6.3µM
Cc1cccc(NC(=O)C2CCN(S(=O)(=O)c3cccs3)CC2)c1	none
COc1ccc(C(C)=O)cc1COC(=O)CNC(=O)c1ccccc1F	TrxR1 inh 16µM
O=C(Nc1cccc(Br)c1)c1cc2ccccc2o1	none
O=C(O)c1cccc(Cn2c(Cl)c(/C=N/Nc3ccccc3)sc2=O)c1	TrxR1 inh 8.9µM
O=C(CCc1ccccc1)c1c(O)cc(O)cc1O	TrxR1 inh 20µM
CCN(CC)C(=S)Sc1c(-c2ccccc2)c2cc(Cl)ccc2[nH]c1=O	RORg inh 8.91µM, VP16 counter 7.94µM
O=C(Nc1ccccc1)Nc1nnc(Cc2ccc(F)cc2)s1	none
O=C(NCCCN1CCOCC1)c1ccc(CS(=O)(=O)Cc2ccccc2Cl)o1	none
Cc1c(Cl)cccc1NC(=S)NCCN1CCOCC1	RORg inh inconclusive
CCOC(=O)c1c(C)oc2c1c1c(c3ccccc32)OCN(Cc2cccnc2)C1	TrxR1 inh 1.4µM, FBPA coupling cs -57, RORg inh 1.8µM, VP16 counter 7.9µM
CCCCSCCCNC(=O)c1cn(C)c2ccc(S(=O)(=O)N3CCCC3)cc2c1=O	none (no result: FBPA coupling cs)
CC1CC(C)(C)CC2(C1)NC(=S)N(c1ccccc1)N2 (stereo unspecified)	RORg inh 7.1µM, VP16 counter inconclusive
CCc1ccc(-n2c(=O)c3cccnc3n2CC(=O)Nc2ccccc2C(F)(F)F)cc1	none (no result: GALK inhibitor, FBPA coupling cs, RORg inh, VP16 counter)
O=C(/C=C/c1ccc(Cl)cc1Cl)Nc1cccc(S(=O)(=O)NC2=NCCC2)c1	RORg inh 7.1µM, VP16 counter 8.9µM
COc1ccc2oc(C(=O)OCC(=O)N(C)c3ccccc3)c(C)c2c1	none (no result: GALK inhibitor, FBPA coupling cs, RORg inh, VP16 counter)
O=C1NCN(c2ccccc2)C12CCN(CCCC(c1ccc(F)cc1)c1ccc(F)cc1)CC2	TrxR1 substrate inconclusive, RORg inh 12.6µM!, VP16 counter 17.8µM!
CCC(=O)Nc1c(C#N)c2nc3ccccc3nc2n1-c1ccc(C)cc1	none (no result: GALK inhibitor, FBPA coupling cs, RORg inh, VP16 counter)
COc1ccc(OC)c(NS(=O)(=O)c2ccc3c(c2)CCCN3C(=O)C2CCC2)c1	none (no result: GALK inhibitor, FBPA coupling cs, RORg inh, VP16 counter)
CCCCOC(=O)c1nnc(-c2ccc(Cl)cc2)o1	none
O=C(CCCn1cnc([N+](=O)[O-])n1)Nc1cccc2ccccc12	none
COc1ccccc1C(=O)NCCC(=O)NCC(c1ccccc1)N(C)C (stereo unspecified)	RORg inh 11.2µM (no result: FBPA coupling cs)
Cc1coc2c(C)c3oc(=O)c(CCC(=O)NCCc4ccc(Cl)cc4)c(C)c3cc12	none (no result: GALK inhibitor, FBPA coupling cs, RORg inh, VP16 counter)
CCOC(=O)N1CCN(C(=O)CSc2ccc(-c3ccccc3OC)nn2)CC1	none
COc1ccccc1/C=C/c1nc2ccccc2c(=O)o1	none (no result: GALK inhibitor, FBPA coupling cs, RORg inh, VP16 counter)
O=C(N/C(=C\c1cccnc1)C(=O)N1CCC(O)CC1)c1ccccc1	none
COc1cc(/C=C2\C(=O)ON=C2c2ccccc2)cc(Br)c1O	TrxR1 inh 11µM, GALK inhibitor inconclusive, RORg inh inconclusive, VP16 counter inconclusive
CCOC(=O)c1sc(Nc2nc3cc4c(cc3s2)OCO4)cc1C	RORg inh 5µM, VP16 counter 6.3µM
CCOCCCNC(=O)C1CCN(c2nc3ccc(C)cc3[nH]2)CC1	none (no result: GALK inhibitor, FBPA coupling cs, RORg inh, VP16 counter)
Cc1ccc(NC(=S)NC(C)(C)C)c([N+](=O)[O-])c1	RORg inh 3.2µM, VP16 counter 7.9µM
S=c1[nH]nc(-c2ccco2)n1/N=C/c1c(Cl)cccc1Cl	none
Cc1ccc(S(=O)(=O)N2CCCc3cc(NS(=O)(=O)c4ccc(F)c(C)c4)ccc32)cc1	none (no result: GALK inhibitor, FBPA coupling cs, RORg inh, VP16 counter)
Cc1ccc(C(=O)NNC2=Nc3cccc4cccc2c34)cc1	RORg inh 0.89µM, VP16 counter 1.4µM
O[C@@](CCN1CCCC1)(c1ccccc1)C1CCCCC1	none (no result: TrxR1 substrate, TrxR1 inh, GALK inhibitor)
COc1ccc(CC(=O)NNC(=O)Cc2ccc(OC)cc2)cc1	none (no result: TrxR1 substrate, TrxR1 inh)
